In PubChem BioAssay AID1053 (University of Pittsburgh Molecular Library Screening Center, 2008):
“And” between values parts separate entries of the source, which are not always exact repeats. Identical values can stand only once.

biological target: Serine/threonine-protein kinase PLK1 (Homo sapiens) (UniProt P53350); experiment: Plk1 polo box domain binding inhibitors, SAR follow-up, biochemical, fluorescence polarization, purchased analogs (AID 1053); settings: Plk1 PBD fluorescence polarization peptide binding; at 20 µM; hits give high values
Sequence (P53350 whole entry, looked up, the tested form may be a part): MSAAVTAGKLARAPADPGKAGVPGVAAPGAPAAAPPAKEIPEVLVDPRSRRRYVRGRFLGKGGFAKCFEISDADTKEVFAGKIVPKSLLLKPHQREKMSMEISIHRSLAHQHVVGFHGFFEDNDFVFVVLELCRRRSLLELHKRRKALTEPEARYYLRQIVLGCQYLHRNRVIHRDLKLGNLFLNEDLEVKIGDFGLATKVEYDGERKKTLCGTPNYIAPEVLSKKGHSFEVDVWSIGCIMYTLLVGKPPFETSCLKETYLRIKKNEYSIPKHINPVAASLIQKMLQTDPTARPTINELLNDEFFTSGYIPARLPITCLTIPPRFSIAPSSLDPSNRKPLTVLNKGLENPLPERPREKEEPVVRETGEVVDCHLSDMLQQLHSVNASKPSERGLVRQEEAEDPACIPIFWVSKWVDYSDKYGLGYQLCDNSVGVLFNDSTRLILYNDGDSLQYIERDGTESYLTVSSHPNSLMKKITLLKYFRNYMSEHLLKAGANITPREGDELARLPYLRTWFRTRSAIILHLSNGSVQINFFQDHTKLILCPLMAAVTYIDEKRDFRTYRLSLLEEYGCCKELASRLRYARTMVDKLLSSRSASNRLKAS

inhibition, inactive:
CCOC(=O)c1ccc(N=Cc2c(O)n(-c3ccc(C)cc3)c(=O)[nH]c2=O)cc1 -22.9%
CCOC(=O)c1ccc(NC(=O)c2ccc3snnc3c2)cc1 -21.6% and -22.3%
CC(=O)N(CN1C(=O)c2ccccc2C1=O)c1ccccc1C -32.5% and -28.6%
COc1cc(C=C2C(=O)NC(=O)NC2=O)ccc1OCc1ccc(Cl)cc1Cl -58.1%
CC(=O)N(CN1C(=O)c2ccccc2C1=O)c1cc(C)ccc1C -34.4%
CC(OC(=O)c1ccc(NC(=O)c2ccc(Br)cc2)cc1)C(=O)c1ccccc1 (centres undefined) 0.95%
CCOC(=O)c1ccc(NC(=O)C2C3C=CC(C3)C2(C)C(=O)O)cc1 (centres undefined) -56.5%
CC(=O)N(CN1C(=O)c2ccccc2C1=O)c1cccc(C)c1 -35.8%
O=c1[nH]c2c(c(O)c1-c1ccccc1)c(=O)n(-c1ccccc1)c(=O)n2-c1ccccc1 -40.4%
COc1cc(C=C2C(=O)NC(=O)NC2=O)ccc1OCc1c(C)no[n+]1[O-] -67.5%
COc1ccccc1N(/N=C1\Sc2ccccc2C1=O)C(C)=O 6.58%
O=c1[nH]c(=O)c2nc(-c3ccc(Cl)cc3)cnc2[nH]1 -45.5%
CCOC(=O)c1ccc(NC(=O)C2CC(=O)NC(=NC)S2)cc1 (centres undefined) -37.5%
CC(=O)N(/N=C1\Sc2ccccc2C1=O)c1ccccc1I -47.1%
